Assay results from PubChem BioAssay AID1347385 (Zoeller Lab, School of Medicine, Boston University, 2020).
Among all 20,000 compounds or so, about 85 (0.4%) were called active. The sample holds actives, similar compounds and a random draw of the others, so the mix is not that of the screen.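 How the source made its calls: active means cell survival signal 2 SD away from solvent-only control wells, confirmed on one or two retests; inactive means the rest.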

test: phospholipid synthesis inhibitors, CHO cells, primary screen, ZR-82 cells, Enamine library, screen 3 (AID 1347385); conditions: ZR-82 CHO cells, pyrene fatty acid UV survival, CellTiter Blue, peroxisome-deficient CHO-K1 mutant line, plus DGAT-1, DGAT-2 and ACAT inhibitors; at 10 µM unless noted;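 further: 3 h compound exposure then viability read about one day after UV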

**Q.** With `O=C(CSc1ncnc2sc3c(c12)CCC3)N1CCCCC1` as the molecule, how does the outcome read?
**A.** inactive

**Q.** With `S=C(N=P(c1ccccc1)(N1CCOCC1)N1CCOCC1)NCc1cn2ccccc2n1` as the molecule, how does the outcome read?
**A.** inactive

**Q.** With `c1ccc(C2=NNC(c3ccccc3)C2)cc1` (stereo not given) as the molecule, how does the outcome read?
**A.** inactive

**Q.** Which outcome does the source give for `O=S(=O)(c1ccc(F)c(F)c1)N1CCN(c2ccc(O)cc2)CC1` here?
**A.** inactive

**Q.** Which outcome does the source give for `CN(C(=O)COC(=O)CN1C(=O)NC2(CCCC2)C1=O)C1CCCCC1` here?
**A.** inactive

**Q.** With `O=C(Nc1ccccc1)Nc1ccc(Cl)c(Cl)c1` as the molecule, how does the outcome read?
**A.** active

**Q.** For `FC(F)(F)C(=NC1(C(Cl)(Cl)Cl)Oc2ccccc2O1)Nc1ccccn1`, which outcome is on record?
**A.** inactive

**Q.** Which outcome does the source give for `O=S(=O)(c1ccc(F)cc1F)N1c2cccc3cccc(c23)S1(=O)=O` here?
**A.** inactive

**Q.** For `COc1ccc(C2=CC(c3ccc(OC)cc3)n3nnnc3N2)cc1` (stereo not given), which outcome is on record?
**A.** inactive

**Q.** With `O=[N+]([O-])c1cc(S(=O)(=O)Nc2ccc(Cl)c(S(=O)(=O)N3CCOCC3)c2)ccc1Cl` as the molecule, how does the outcome read?
**A.** inactive

**Q.** With `Cc1nnc(NC(=O)NCC2(C)CC(NC(=O)Nc3nnc(C)s3)CC(C)(C)C2)s1` (stereo not given) as the molecule, how does the outcome read?
**A.** inactive

**Q.** For `CC1(C)CCCC(C)(C)N1Sc1ccccc1`, which outcome is on record?
**A.** inactive

**Q.** With `NC=C(S(=O)(=O)c1ccc(Cl)cc1)S(=O)(=O)c1ccc(Cl)cc1` as the molecule, how does the outcome read?
**A.** inactive

**Q.** With `CCOC(=O)Cc1n[nH]c(=S)n1C1CCCC1` as the molecule, how does the outcome read?
**A.** inactive

**Q.** Which outcome does the source give for `O=C1NC(c2ccc3ncccc3c2)C(C(=O)c2cccnc2)C(O)(C(F)(F)F)N1` (stereo not given) here?
**A.** inactive

**Q.** Which outcome does the source give for `FC(F)Oc1ccc(C2Oc3ccccc3C3CC(c4ccccc4)=NN32)cc1` (stereo not given) here?
**A.** inactive

**Q.** For `Oc1ccc(-c2onc3ccc(Cl)cc23)cc1`, which outcome is on record?
**A.** inactive

**Q.** With `CCCN(CC1CC1)Cn1c(=S)sc2ccccc21` as the molecule, how does the outcome read?
**A.** inactive

**Q.** With `Fc1ccc(NC(=S)NNc2ccnc3cc(Cl)ccc23)cc1Cl` as the molecule, how does the outcome read?
**A.** inactive

**Q.** For `CC(C)(C)c1cnnn1-c1ccc([N+](=O)[O-])cc1`, which outcome is on record?
**A.** inactive

**Q.** Which outcome does the source give for `CCOC(=O)c1c(-c2ccc(C)o2)csc1N=Cc1c(O)[nH]c(=S)[nH]c1=O` here?
**A.** inactive

**Q.** For `S=C1NC(c2ccccc2)=NCN1N(c1ccccc1)c1ccccc1`, which outcome is on record?
**A.** inactive

**Q.** For `O=C(NC(O)C(Cl)(Cl)Cl)C12CC3CC(CC(C3)C1)C2` (stereo not given), which outcome is on record?
**A.** inactive

**Q.** Which outcome does the source give for `COc1ccccc1OCCOCCOc1ccccc1OC` here?
**A.** inactive

**Q.** With `C(=N\n1c(-c2ccc(-c3ccccc3)cc2)csc1=NCCc1ccccc1)/c1ccccn1` as the molecule, how does the outcome read?
**A.** inactive [setting not given]

**Q.** Which outcome does the source give for `O=C(COC(=O)Cn1cc(C(F)(F)F)ccc1=O)NC(=O)NC1CCCC1` here?
**A.** inactive

**Q.** Which outcome does the source give for `S=c1n(CN2CCOCC2)nc(Cc2cccs2)n1C1CCCCC1` here?
**A.** inactive

**Q.** With `CC1CCN(C2=NS(=O)(=O)c3ccccc32)CC1` as the molecule, how does the outcome read?
**A.** inactive

**Q.** Which outcome does the source give for `C(=Nc1ccc2c(c1)OCO2)c1ccc2ncccc2c1` here?
**A.** inactive

**Q.** Which outcome does the source give for `Clc1ccccc1C1Oc2ccccc2C2CC(c3ccc4c(c3)OCCO4)=NN21` (stereo not given) here?
**A.** inactive

**Q.** For `CCOC(=O)c1c(C)[nH]c(C(=O)Cn2ncc(Cl)c(Cl)c2=O)c1C`, which outcome is on record?
**A.** inactive

**Q.** For `Cc1ccc(-c2csc3nc(CSc4nnnn4C)[nH]c(=O)c23)s1`, which outcome is on record?
**A.** inactive

**Q.** For `OC(Cc1nc2ccccc2[nH]1)c1nc2ccccc2[nH]1` (stereo not given), which outcome is on record?
**A.** inactive

**Q.** With `CN(C1CCCCC1)S(=O)(=O)c1ccc2c(c1)OCCCO2` as the molecule, how does the outcome read?
**A.** inactive

**Q.** Which outcome does the source give for `CC(C)(C)NC(=O)NC(=O)COC(=O)C1(C)CC1(Cl)Cl` (stereo not given) here?
**A.** inactive

**Q.** For `CCCCn1c(N)c(N(Cc2ccco2)C(=O)Cn2cnnn2)c(=O)[nH]c1=O`, which outcome is on record?
**A.** inactive

**Q.** Which outcome does the source give for `Cn1nnc2c(=O)[nH]cc([N+](=O)[O-])c21` here?
**A.** inactive

**Q.** With `Cc1cc(C=C2Sc3ccccc3N2C)cc(C)[n+]1CCCn1ccnc1` as the molecule, how does the outcome read?
**A.** inactive

**Q.** For `Cc1noc(C)c1COc1ncnc2sc3c(c12)CCCC3`, which outcome is on record?
**A.** inactive

**Q.** Which outcome does the source give for `O=C1C=CC(=O)N1c1ccc(Br)cc1` here?
**A.** inactive

**Q.** Which outcome does the source give for `C#CCN=Cc1c(O)n(CCOC)c(=S)[nH]c1=O` here?
**A.** inactive

**Q.** Which outcome does the source give for `Cc1ccc(C2=Nn3cc(-c4ccccc4)nc3SC2)cc1` here?
**A.** inactive

**Q.** For `O=C(O)CCN1C(=O)C2CC=CCC2C1=O` (stereo not given), which outcome is on record?
**A.** inactive

**Q.** For `NC(CSC12CC3CC(CC(C3)C1)C2)C(=O)O` (stereo not given), which outcome is on record?
**A.** inactive

**Q.** For `Cc1noc(C)c1S(=O)(=O)Nc1ccc(NS(=O)(=O)c2ccc3c(c2)OCCCO3)cc1`, which outcome is on record?
**A.** inactive

**Q.** With `Cc1cc(NC(=O)Cn2c(=O)/c(=C\c3ccc(C)s3)s/c2=C\C(=O)C(C)(C)C)no1` as the molecule, how does the outcome read?
**A.** inactive

**Q.** Which outcome does the source give for `O=[N+]([O-])c1ccc(-n2nnc3ccccc32)c(Cl)c1` here?
**A.** inactive

**Q.** For `CCOC(=O)c1c(C)[nH]c(C(=O)OCC(=O)C(C)(C)C)c1C`, which outcome is on record?
**A.** inactive

**Q.** Which outcome does the source give for `Cc1nc2sc3c(c2c2nnnn12)CCCC3` here?
**A.** inactive

**Q.** For `FC(F)(F)C(=NCc1ccco1)NC1(C(Cl)(Cl)Cl)Oc2ccccc2O1`, which outcome is on record?
**A.** inactive

**Q.** With `C(=N\n1c(-c2ccco2)csc1=NC1CCCCC1)/c1ccccn1` as the molecule, how does the outcome read?
**A.** inactive [setting not given]

**Q.** Which outcome does the source give for `S=C(NCCc1ccccc1)N/N=C1\CC2CC=CC12` (stereo not given) here?
**A.** inactive [setting not given]

**Q.** With `Brc1ccc2nc(-n3nc4ccccc4n3)nc(-c3ccccc3)c2c1` as the molecule, how does the outcome read?
**A.** inactive

**Q.** Which outcome does the source give for `Cc1cc(C)c(C)c(S(=O)(=O)N(C)C2CCS(=O)(=O)C2)c1C` (stereo not given) here?
**A.** inactive

**Q.** Which outcome does the source give for `CN(C)C(=O)CN(C)C(=O)CN1C(=O)NC2(CCCCCC2)C1=O` here?
**A.** inactive
